Bioassay records from PubChem.
HCMV inh – human cytomegalovirus inhibition. AID 1259415. HFF cells, HCMV-luciferase reporter, 72 h; active compounds read low. activity change, negative = inhibition, % at 57.5 µM. hit rate 4.5% among 410,000; in the data active means activity change below about -60%; inconclusive means no clear call, values can overlap the other calls; inactive means above about -39%
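Luciferase read-out from HCMV-luciferase-infected HFFs (MOI 1 PFU/cell) 72 h post infection at 37C; compounds added after 16 h cell attachment; activity normalized between buffer-only basal and Salinomycin (10uM) inhibitor controls.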
Marburg entry inh – blocks Marburg virus binding to or entry into cells. Marburg virus pseudotyped entry inhibition, cell reporter. Potency, µM (doses to about 37.8 µM), most hits filed as inhibitors. hit rate 1.8% among 300,000. AID 540276; calls by dose curve; tested in HEK293 cells
Lassa entry inh – Lassa virus entry inhibition | Lassa virus pseudotype entry inhibition, cell reporter | hit rate 1.2% among 300,000 | Potency, µM (titrated, usually from 37.9 µM), actives largely listed as inhibitors; calls by dose curve; tested in HEK293 cells; further: nearly all actives have a fitted effect of over 50% in size
FMDV inh – antivirals against foot and mouth disease virus. FMDV antiviral cell-based qHTS. Potency, µM (doses to about 57.9 µM), most hits filed as inhibitors. hit rate 1.2% among 410,000. AID 1159524; calls by dose curve; tested in HEK293T cells; further: read-out not given here; nearly all actives have a fitted effect of over 45% in size
Hits are given with their value; – = inactive; ? = inconclusive; · = no result given; + = active, no number; ! = a repeat was not active. Hits are enriched below; roughly 6.2% of the tested compounds scored in any of these assays.

SMILES	HCMV inh	Marburg entry inh	Lassa entry inh	FMDV inh
Oc1ccccc1N1CCN(C(=S)Nc2ccc(SC(F)F)cc2)CC1	?	?	5.01µM	?
CN(C)/C=C/C(=O)c1ccc([N+](=O)[O-])c(CS(=O)(=O)c2ccccc2)c1	-98	–	–	–
CCN(c1ccccc1)S(=O)(=O)c1ccc(C(=O)Nc2nnc(C3CC3)o2)cc1	-69	?	?	–
O=[N+]([O-])c1ccc(N2CCOCC2)c2cccnc12	–	·	·	–
O=C(N/N=C/c1cc(Cl)cc([N+](=O)[O-])c1O)c1ccc2c(c1)OCO2	–	·	·	–
CCOc1ccccc1NC(=O)Cn1c(=O)n(-c2ccc(F)cc2)c(=O)c2c3c(sc21)CN(C(C)=O)CC3	–	–	·	–
Cc1cc(=O)oc2cc(OCC3CC(c4ccc(Cl)cc4)=NO3)ccc12 (configuration not stated)	–	–	–	–
COc1ccc(C(=O)C2CCN(CC(=O)NCc3ccccc3)CC2)cc1	–	–	?	?
Cc1cc(C(C)(C)C)oc1C(=O)N(CC(=O)NC1CCCC1)c1c(C)cccc1C	–	10.3µM	?	–
COc1ccc(NC(=O)COc2ccccc2Cc2ccccc2)cn1	–	?	?	–
Cc1cccc(C)c1NC(=O)CNC(=O)C12CC3CC(CC(O)(C3)C1)C2	-73.1	?	–	–
Cc1sc2ncnc(Nc3ccc(O)cc3)c2c1C	–	–	–	–
Cc1cc(C(=O)CCl)c(C)n1-c1cccc([N+](=O)[O-])c1	-95	10µM	?	11µM
COC(=O)CC1=CO[C@@H](O)[C@@H]2C(CO)=CC[C@@H]12	·	–	·	·
CC1CCCN(CCCNC(=O)c2cc3c(Cl)nc4ccccc4c3s2)C1 (configuration not stated)	-90.7!	2.82µM	?	–
O=C(NC1CCCCC1)c1ccc(-c2cccc([N+](=O)[O-])c2)o1	-68.7	·	·	–
CCc1ccccc1NC(=S)N(CCc1ccncc1)C(C)C	-92.6	·	·	–
COc1ccc(C(C(=O)NC(C)(C)C)n2c(-c3ccc(=O)[nH]c3)nc3ccccc32)cc1 (configuration not stated)	-86.1	·	·	–
Clc1ccc(CSc2nnc(Cn3cnc4ccccc43)o2)cc1	-81	?	?	?
CCc1ccccc1NS(=O)(=O)c1ccc(-c2coc(C)n2)cc1	–	·	?	–
CCOc1ccc(C(=O)Nc2ccc(Cl)c(-c3nc4cc(C)cc(C)c4o3)c2)cc1	–	–	–	–
Cc1cc(C)c(C)c(S(=O)(=O)ON2C(=O)c3ccccc3C2=O)c1C	-75.5	?	?	?
CC(=O)N1CCc2c(sc3c2c(=O)n(CCc2ccccc2)c(=O)n3Cc2ccc(Cl)cc2)C1	-106.2	?	·	?
CC(C)CCc1noc(CN(C)CCC2CCOCC2)n1	–	–	–	–
O=c1c2ccccc2oc2cc(C#CC3(O)CCCCC3)ccc12	-80	·	·	11µM
SMILES	HCMV inh	Marburg entry inh	Lassa entry inh	FMDV inh
Cc1ccc(NS(=O)(=O)c2cc(Br)cc3c2N(C(=O)C2CC2)CC3)cc1C	-75.2	·	?	–
CCN(c1ccccc1)S(=O)(=O)c1ccc(C(=O)Nc2nnc(CSC)o2)cc1	-95	·	·	–
Cc1cc(C)c2c(c1)-c1c(ssc1=S)C(C)(C)N2C(=O)CSc1nncn1C	–	14µM	?	–
Cc1ccc(S(=O)(=O)N2C[C@H]3n4c(=O)ccc(=O)n4C[C@H](OC(=O)NCc4ccccc4F)[C@@]3(O)C2)cc1	-102	·	·	20µM
C[C@H]1[C@@H](C(=O)N2CCCC2)CC(=O)C(=NOCc2ccccc2)C[C@H]1c1ccccc1	·	–	?	·
Cc1[nH]c2ccccc2c1/C=C/c1nc2ccccc2c(=O)[nH]1	–	?	?	–
Cc1ccccc1Cn1c(C)c(C(=O)N(C)Cc2ccc(F)cc2)sc1=O	-60.2	·	·	–
COC(=O)[C@@H](NC(=O)c1cc(COc2cncc(Cl)c2)on1)c1ccccc1	–	–	–	–
Cc1c(Cl)sn(-c2ccc(Cl)cc2)c1=O	-100.8	?	9.2µM	?
CCOc1ccc(-c2n[nH]c3c2C(c2cccs2)N(c2ccc(Br)cc2)C3=O)cc1 (configuration not stated)	-99	?	?	?
CC(C)(C)c1cc(CCC(=O)NNC(=O)c2ccco2)cc(C(C)(C)C)c1O	–	8.9µM	–	–
NNC(=O)c1cc2cc3ccccc3nc2s1	-66	–	–	–
ON=C(c1ccccc1)c1ccc2c3c(cccc13)CC2	-62	·	·	?
O=C(NNC1OC(CO)C(O)C(O)C1O)c1cccnc1 (configuration not stated)	-61.6	–	–	–
Cc1cc(C)c2c(CC(=O)Nc3ccccc3C(F)(F)F)coc2c1	–	–	–	–
CCOc1c(Br)cc(C2CC(=O)Nc3cc4c(cc32)OCO4)cc1OC (configuration not stated)	–	?	?	–
CCOc1ccc(NC(=O)CSc2nc3c(oc4ccccc43)c(=O)n2-c2ccccc2C)cc1	-82	?	·	–
CC(CC(=O)N1CCN(c2cccc(Cl)c2)CC1)S(=O)(=O)c1ccc2c(c1)NC(=O)CO2 (configuration not stated)	-95.0	·	·	2.82µM
COc1ccccc1CN(C)C(=O)c1cc(C)nc2ccccc12	–	11.2µM	–	–
Cc1cc(=O)oc2cc(OCc3c(F)cccc3Cl)ccc12	–	·	·	·
O=C(N/N=C/C=C/c1ccccc1)c1n[nH]c2c1CCC2	–	?	–	–
Cc1cc(C(=O)N2CCC2(C)C(=O)Nc2cccc3c2CCCC3)nn1C (configuration not stated)	–	·	·	–
CCN(CC)CCCn1c(C)cc2c(c1=O)[C@H](c1ccc(OC)c(OC)c1OC)C(C#N)=C(N)O2	·	–	·	·
CN1C(=O)Cc2cc(S(=O)(=O)CCC(=O)Nc3ccccc3)ccc21	–	·	–	–
Cc1ccc(-c2nn3c(-c4ccccc4C)nnc3c3ccccc23)cc1	–	–	–	–
SMILES	HCMV inh	Marburg entry inh	Lassa entry inh	FMDV inh
CC1(Oc2ccc(Cl)cc2)CCN(Cc2ccc(-c3ccccn3)cc2)C1 (configuration not stated)	-82	·	·	–
CCOC(=O)N1CCN(C(=O)C[C@@H]2C[C@@]3(C(=O)OCC)CCC=C3N(Cc3ccc(Cl)cc3Cl)C2=O)CC1	–	·	·	–
CC(/C=N/NC(=O)c1n[nH]c2c1CCC2)=C\c1ccccc1	-88.0	?	?	–
Cc1nc(SCc2ccc(C(=O)O)cc2)nc2c1CCCC2	-61	?	–	?
COc1ccc(F)cc1C(=O)C1CCCN(Cc2c[nH]c3ccccc23)C1 (configuration not stated)	?	·	·	–
CC(=O)c1ccc(-c2ccc3c4c(ccc3c2)OC(CNC(=O)[C@@H]2CCCN2C(C)=O)C4)s1 (some centres not stated)	·	·	·	–
N#Cc1cc(Oc2cccc3cccnc23)c(-n2nnc3ccccc32)cc1C#N	·	?	?	15.8µM
Cn1nc(C(C)(C)C)cc1C(=O)N1CCCCC1c1cc(C(=O)Nc2ccc(F)c(Cl)c2)no1 (configuration not stated)	?	·	·	25.1µM
CC(C)(C)C1CCC2(CC1)CC(=O)c1ccccc1O2 (configuration not stated)	-61	·	·	–
COc1ccc2oc(=O)c(C(=O)NCc3ccc(C)cc3)cc2c1	-100	·	·	–
COc1ccc(Cl)cc1NC(=S)NCCc1ccc(F)cc1	·	·	·	–
CC(NC(=O)C1CCN(C(=O)N2CCOc3ccc(Cl)cc32)CC1)c1ccccc1 (configuration not stated)	–	·	?	–
CCc1nc2c(OCCOc3ccc(F)cc3)cccn2c1N(C)C(=O)C(C)C	–	·	·	–
